Source: PubChem BioAssay (NCATS)
Records with an inconclusive call do not appear. Values without a mark were called inactive. Calls follow the shape of the dose curve; as a rule, active = well fitted inhibition curve with a large enough effect; inconclusive = small, poorly fitted or top-dose-only effect; inactive = no such curve, though single readings can be large or run the other way.

Assay: HTS Assay for Allosteric Antagonists of the Human D2 Dopamine Receptor: Hit Validation in HTRF (AID 624455);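 also: stable D1 dopamine receptor cell line scored for blocking the D1 response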
Conditions: Cells stably expressing D1 dopamine receptor, inhibition mode; series mostly up to 46.1 µM; activity, negative = inhibition: at the top concentration
Outline: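 Hits were examined in an HTRF assay using cells stably expressing the D1 dopamine receptor, scoring inhibition of the D1-mediated response. The preceding primary screen tracked calcium flux after an EC80 dopamine addition in force-coupled, inducible Hek293 Trex D2 cells.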
% is scaled to controls: 0 for no effect and ±100 for the full control effect.

Row | Compound | activity, negative = inhibition [%]
1 | O=C(Nc1ccc([N+](=O)[O-])cc1Cl)c1cc(Cl)ccc1O | -22.2
2 | OCCN1CCN(CCCN2c3ccccc3Sc3ccc(C(F)(F)F)cc32)CC1 | 3.7
3 | O=C(c1ccc(F)cc1)C1CCN(CCn2c(=O)[nH]c3ccccc3c2=O)CC1 | 31.6
4 | CCc1cccc2c3c([nH]c12)C(CC)(CC(=O)O)OCC3 (stereo not drawn) | -3.77
5 | CCCCc1oc2ccccc2c1C(=O)c1cc(I)c(OCCN(CC)CC)c(I)c1 | -7.42
6 | CCOC(=O)C(C)(C)Oc1ccc(Cl)cc1 | 3.49
7 | CCOC(=O)c1ncn2c1CN(C)C(=O)c1cc(F)ccc1-2 | -0.519
8 | COc1ccc(C2CNC(=O)C2)cc1OC1CCCC1 (stereo not drawn) | -7.05
9 | CC(C)Cc1ccc(C(C)C(=O)O)cc1 (stereo not drawn) | 12.7
10 | Cc1ccccc1N1C(=O)c2cc(S(N)(=O)=O)c(Cl)cc2NC1C (stereo not drawn) | 3.55
11 | Cc1ccc(C(=O)Nc2ccc(S(=O)(=O)O)c3cc(S(=O)(=O)O)cc(S(=O)(=O)O)c23)cc1NC(=O)c1cccc(NC(=O)Nc2cccc(C(=O)Nc3cc(C(=O)Nc4ccc(S(=O)(=O)O)c5cc(S(=O)(=O)O)cc(S(=O)(=O)O)c45)ccc3C)c2)c1 | 1.5
12 | CN1CCN2c3ccccc3Cc3ccccc3C2C1 (stereo not drawn) | 4.73
13 | Cn1c(=O)c2c(ncn2C)n(C)c1=O | -13.7
14 | O=c1c(-c2ccc(O)cc2)coc2cc(O)cc(O)c12 | 4.59
15 | CC1COc2c(N3CCN(C)CC3)c(F)cc3c(=O)c(C(=O)O)cn1c23 (stereo not drawn) | -4.43
16 | NC(CO)C(=O)NNCc1ccc(O)c(O)c1O (stereo not drawn) | -5.59
17 | COc1nc(C)nc(Cl)c1NC1=NCCN1 | -1.19

Row | Compound | activity, negative = inhibition [%]
18 | CCC1(c2ccccc2)C(=O)NCNC1=O | 27.4
19 | NS(=O)(=O)c1cc2c(cc1Cl)NCNS2(=O)=O | -3.47
20 | COc1ccccc1N1CCN(CC(O)COc2cccc3ccccc23)CC1 (stereo not drawn) | 3.79
21 | COc1ccc2[nH]cc(CCNC(C)=O)c2c1 | 8.41
22 | COc1ccccc1OCCNCC(O)COc1cccc2[nH]c3ccccc3c12 (stereo not drawn) | -14.7
23 | O=C1Cc2cc(CCN3CCN(c4nsc5ccccc45)CC3)c(Cl)cc2N1 | 7.3
24 | Cn1ccc2cc3c(cc21)CCN3C(=O)Nc1cccnc1 | 9.51
25 | CCN1CCCC1CNC(=O)c1cc(S(=O)(=O)CC)c(N)cc1OC (stereo not drawn) | 0.153
26 | CCOC(=O)Nc1ccc(NCc2ccc(F)cc2)nc1N | 5.79
27 | COc1ccccc1OCC(O)CN1CCN(CC(=O)Nc2c(C)cccc2C)CC1 (stereo not drawn) | -4.21
28 | Nc1ccn([C@H]2CC[C@@H](CO)O2)c(=O)n1 | 0.295
29 | Cn1c(=O)c2[nH]cnc2n(C)c1=O | -20.1
30 | NC12CC3CC(CC(C3)C1)C2 | -8.52
31 | Clc1ccc2nsnc2c1NC1=NCCN1 | -2.3
32 | Clc1ccccc1C(c1ccccc1)(c1ccccc1)n1ccnc1 | 2.71
33 | CN(C)CCCN1c2ccccc2CCc2ccc(Cl)cc21 | 10.1
